Assay results published in PubChem BioAssay (Tox21).
“And” between values parts separate entries of the source, which are not always exact repeats. Equal entries are not always repeated. Inconclusive results are not listed. The source made the active and inactive calls. Unless noted, calls come from the whole dose curve; as a rule, active = well fitted curve in the direction sought with a large enough effect in the repeat runs; inconclusive = weak or mixed curves; inactive = no such curve, though single readings can be large; an effect the other way counts as inactive or inconclusive.

How the values were obtained:
[1] = qHTS assay for small molecules that induce genotoxicity in human embryonic kidney cells expressing luciferase-tagged ATAD5 (AID 651632); conditions: HEK293T ATAD5-luciferase induction, 16 h; series mostly up to 83.3 µM; note: nearly all actives have a fitted effect of over 15% in size
Summary of the method: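 ATAD5-luc HEK293T, 2,000 cells/well; cpd or DMSO pin-transferred; 16 hr, 37C/5% CO2; Amplite 30 min RT; luminescence.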

[2] = qHTS assay for small molecule agonists of the p53 signaling pathway - cell viability (AID 651633; calls by dose curve; note: nearly all actives have a fitted effect of over 30% in size; note: potency is the fitted concentration of half-maximal effect); conditions: p53RE-bla HCT-116 viability, ATP luminescence, 16 h; series mostly up to 83.3 µM
Summary of the method: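 Viability counter-read: CellTiter-Glo luminescence (30 min, room temperature) in the same p53RE-bla plates. These plates had been exposed to compounds for 16 h at 37 C.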

[3] = qHTS assay for small molecules that induce genotoxicity in human embryonic kidney cells expressing luciferase-tagged ATAD5 - cell viability (AID 651634; calls by dose curve; note: nearly all actives have a fitted effect of over 25% in size; note: potency is the fitted concentration of half-maximal effect); conditions: HEK293T ATAD5-luc cells viability, CellTiter-Fluor, 15.5 h; series mostly up to 83.3 µM
Summary of the method: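 Fluorescence from CellTiter-Fluor, reporting protease activity within live cells, served as the viability read-out. HEK293T cells carrying luciferase-tagged ATAD5 had been treated with compound for 15.5 hr at 37C.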

[4] = qHTS assay for small molecule disruptors of the mitochondrial membrane potential - cell viability (AID 720634; calls by dose curve;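 note: human HepG2 liver cancer cells; nearly all actives have a fitted effect of over 20% in size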); conditions: HepG2 viability, ATP luminescence (CellTiter-Glo), 1 h; series mostly up to 83.2 µM
Summary of the method: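 Cells: HepG2, 2,000/well, attached overnight. Compound 1 hr, 37 C/5% CO2. +m-MPI dye, +CellTiter-Glo 30 min RT. Readout: luminescence (ATP).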

[5] = qHTS assay to test for compound auto fluorescence at 590 nm (red) in HepG2 cells (AID 720674); conditions: HepG2 autofluorescence, red 540/590 nm, 1 h; series mostly up to 91.3 µM
Summary of the method: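 We screened compounds on adherent HepG2 cells, incubating them for an hour at 37 C in 5% CO2 before reading emission at 590 nm under 540 nm excitation; values reflect equivalence to Rose Bengal sodium fluorescence.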

[6] = qHTS assay to test for compound auto fluorescence at 535 nm (green) in HepG2 cells (AID 720675); conditions: green autofluorescence 485/535 nm, 1 h; series mostly up to 91.3 µM
[7] = qHTS assay to test for compound auto fluorescence at 460 nm (blue) in HEK293 cells (AID 720678); conditions: blue autofluorescence 405/460 nm; series mostly up to 91.3 µM
Summary of the method: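 Triamterene serves as the blue fluorophore standard. Compound signal at 405/460 nm is read in HEK293 wells (2,000 cells, 10% dialyzed FBS) after overnight treatment at 37C.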

[8] = qHTS assay to test for compound auto fluorescence at 590 nm (red) in HEK293 cells (AID 720679); conditions: red autofluorescence 540/590 nm; series mostly up to 91.3 µM
Summary of the method: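 We plated HEK293 cells in 10% dialyzed FBS medium, let them adhere for 4-5 hr, then added 23 nL compound. Overnight at 37C and 5% CO2 preceded fluorescence measurement at 540/590nm.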

[9] = qHTS assay to test for compound auto fluorescence at 535 nm (green) in HEK293 cells (AID 720680); conditions: green autofluorescence 485/535 nm; series mostly up to 91.3 µM
[10] = qHTS assay to test for compound auto fluorescence at 535 nm (green) in HEK293 cell free culture (AID 720682); conditions: cell-free medium, green autofluorescence 485/535 nm, stronger effect = higher value; series mostly up to 91.3 µM
Summary of the method: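 Using fluorescein as calibrant, autofluorescence was quantified at 485/535 nm in cell-free DMEM containing 10% FBS after pintool addition of compound or vehicle.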

[11] = qHTS assay to test for compound auto fluorescence at 590 nm (red) in HEK293 cell free culture (AID 720683); conditions: cell-free medium autofluorescence, Ex540/Em590 red; series mostly up to 91.3 µM
Summary of the method: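 Red-channel autofluorescence of compounds in culture medium (DMEM, 10% FBS), no cells, measured at 540/590 nm. Rose Bengal sodium is the reference fluorophore for equivalence.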

[12] = qHTS assay to test for compound auto fluorescence at 590 nm (red) in HepG2 cell free culture (AID 720684); conditions: cell-free medium autofluorescence, red 540/590 nm; series mostly up to 91.3 µM
Summary of the method: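 Plate contents were MEM with 10% FBS plus test compound or DMSO, no cells. Fluorescence was recorded with 540 nm excitation and 590 nm emission.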

[13] = qHTS assay to test for compound auto fluorescence at 460 nm (blue) in HepG2 cell free culture (AID 720685); conditions: Cell-free culture medium, blue autofluorescence 405/460 nm; series mostly up to 91.3 µM
Summary of the method: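 Compound (23 nL) or DMSO pinned into cell-free MEM with 10% FBS; blue fluorescence read at 405/460 nm excitation/emission, expressed as auto-fluorescence equivalency to triamterene.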

[14] = qHTS assay to test for compound auto fluorescence at 535 nm (green) in HepG2 cell free culture (AID 720686); conditions: Cell-free medium, green autofluorescence 485/535 nm; series mostly up to 91.3 µM
[15] = qHTS assay to test for compound auto fluorescence at 460 nm (blue) in HepG2 cells (AID 720687); conditions: autofluorescence 405/460 nm, 1 h; series mostly up to 91.3 µM
Summary of the method: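 Blue-channel autofluorescence (Ex/Em 405/460 nm, triamterene-equivalent) was measured after 1 hr compound exposure at 37 C, 5% CO2. Cells were HepG2, plated overnight at 37 C in MEM plus 10% FBS.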

[16] = molecular target: Glucocorticoid receptor (Homo sapiens) (UniProt P04150); test: qHTS assay to identify small molecule agonists of the glucocorticoid receptor (GR) signaling pathway (AID 720691; active = well fitted activation curve with a large enough effect in the signal ratio in the repeat runs, not every such curve was filed as active; the % refers to the signal ratio); conditions: GR-bla HeLa, beta-lactamase reporter ratio, 18 h; series mostly up to 62.4 µM
Sequence of Glucocorticoid receptor (Homo sapiens) (P04150 whole entry, looked up): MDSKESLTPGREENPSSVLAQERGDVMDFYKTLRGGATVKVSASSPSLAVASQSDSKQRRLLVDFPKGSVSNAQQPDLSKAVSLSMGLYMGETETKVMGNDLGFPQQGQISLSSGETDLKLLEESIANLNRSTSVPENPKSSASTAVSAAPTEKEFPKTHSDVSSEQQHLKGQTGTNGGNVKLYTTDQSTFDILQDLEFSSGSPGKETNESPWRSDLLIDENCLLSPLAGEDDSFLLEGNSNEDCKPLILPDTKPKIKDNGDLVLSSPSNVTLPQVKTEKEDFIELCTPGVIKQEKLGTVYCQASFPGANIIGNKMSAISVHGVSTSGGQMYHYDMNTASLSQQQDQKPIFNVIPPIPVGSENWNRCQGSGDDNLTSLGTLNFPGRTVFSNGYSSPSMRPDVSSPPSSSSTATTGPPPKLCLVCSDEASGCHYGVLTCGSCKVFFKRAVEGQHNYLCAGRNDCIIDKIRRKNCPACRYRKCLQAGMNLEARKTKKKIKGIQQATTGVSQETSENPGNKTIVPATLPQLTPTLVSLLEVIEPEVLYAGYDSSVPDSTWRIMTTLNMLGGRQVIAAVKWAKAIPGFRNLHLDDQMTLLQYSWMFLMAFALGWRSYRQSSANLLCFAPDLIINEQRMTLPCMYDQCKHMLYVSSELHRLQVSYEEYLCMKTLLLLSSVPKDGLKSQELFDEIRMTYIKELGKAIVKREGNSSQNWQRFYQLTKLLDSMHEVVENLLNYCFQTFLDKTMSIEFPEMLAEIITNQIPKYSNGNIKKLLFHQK
Summary of the method: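 Fluorescence intensity from LiveBLAzer B/G FRET substrate (2 h, room temperature) reports beta-lactamase expression driven by the glucocorticoid response element in GR-bla HeLa cells after 18 h compound exposure at 37 C.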

[17] = molecular target: Glucocorticoid receptor (Homo sapiens) (UniProt P04150); test: qHTS assay to identify small molecule antagonists of the glucocorticoid receptor (GR) signaling pathway (AID 720692; active = well fitted inhibition curve with a large enough effect in the signal ratio in the repeat runs, not every such curve was filed as active; the % refers to the signal ratio); conditions: GR-bla HeLa, beta-lactamase FRET ratio, dexamethasone-stimulated, 18 h; series mostly up to 58.5 µM
Summary of the method: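 HeLa GR-bla cells; cmpd + dex 5 nM final, 18 h 37 C; LiveBLAzer B/G FRET substrate 2 h RT; fluorescence intensity read. Antagonist mode, qHTS.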

[18] = qHTS assay to test for compound auto fluorescence at 460 nm (blue) in HEK293 cell free culture (AID 720681); conditions: cell-free medium, autofluorescence 405/460 nm (blue); series mostly up to 91.3 µM
Summary of the method: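 Blue fluorescence (Ex 405/Em 460 nm, triamterene-equivalent) was read immediately after pin transfer of compound or DMSO into medium (DMEM, 10% FBS) without cells.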

[19] = qHTS assay for small molecule disruptors of the mitochondrial membrane potential (AID 720635); conditions: HepG2 mitochondrial membrane potential, Mito-MPS dye ratio; series mostly up to 83.2 µM
Summary of the method: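 Mitochondrial membrane potential tracked with Mito-MPS dye, red aggregates (ex 540/em 590 nm) against green monomers (ex 490/em 535 nm). Compound treatment 1 hr at 37C, dye 30 min in HepG2.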
% is set by controls: 0 for no effect and ±100 for the full control effect.

CCOCC(C)O (stereo not drawn)
inactive: Potency [1] | Potency [2] | Potency [3] | outcome [4] | outcome [5] | outcome [6] | outcome [7] | outcome [8] | outcome [9] | outcome [10] | outcome [11] | outcome [12] | outcome [13] | outcome [14] | outcome [15] | Potency [16] | Potency [17]

CCN(Cc1ccccc1)c1ccccc1
inactive: Potency [1] | Potency [2] | Potency [3] | outcome [4] | outcome [5] | outcome [6] | outcome [7] | outcome [8] | outcome [9] | outcome [18] | outcome [10] | outcome [11] | outcome [12] | outcome [13] | outcome [15]

O=S(=O)(O)c1cc(O)c(O)c(S(=O)(=O)O)c1
inactive: Potency [1] | Potency [2] | Potency [3] | outcome [4] | outcome [5] | outcome [6] | outcome [7] | outcome [8] | outcome [9] | outcome [18] | outcome [10] | outcome [11] | outcome [12] | outcome [13] | outcome [15]

Cc1nc2ccc(CN(C)c3ccc(C(=O)N[C@@H](CCC(=O)O)C(=O)O)s3)cc2c(=O)[nH]1
inactive: Potency [1] | Potency [3] | outcome [4] | Potency [19] | outcome [5] | outcome [6] | outcome [8] | outcome [18] | outcome [10] | outcome [11] | outcome [13] | outcome [14] | outcome [15]
active: Potency [2] 106 nM and 150 nM

Cc1ncc([C@@H](CCCCCCc2ccc3c(n2)NCCC3)CC(=O)O)cn1
inactive: Potency [1] | Potency [2] | outcome [4] | outcome [5] | outcome [6] | outcome [7] | outcome [8] | outcome [9] | outcome [18] | outcome [11] | outcome [12] | outcome [13] | outcome [15]
active: Potency [3] 27.3 nM

O=C(O)c1cn(C2CC2)c2cc(N3CCNCC3)c(F)cc2c1=O
inactive: Potency [1] | Potency [2] | Potency [3] | outcome [4] | Potency [19] | fluorescence, relative to Rose Bengal [5] -0.332% [at 18.6 µM] | fluorescence, % of triamterene [7] 0.0142% [at 18.6 µM] | fluorescence, % of fluorescent control [8] -0.0071% [at 18.6 µM] | fluorescence, % of fluorescein [9] -0.0935% [at 18.6 µM] | fluorescence, % of fluorescent control [18] -0.0136% [at 18.6 µM] | activity change [10] 0.0246% [at 18.6 µM] | fluorescence, % of fluorescent control [11] -0.102% [at 18.6 µM] | fluorescence, % of fluorescent control [13] 0.0229% [at 18.6 µM] | fluorescence, % of fluorescein control [14] 0.0355% [at 18.6 µM] | fluorescence, % of fluorescent control [15] -0.0408% [at 18.6 µM] | Potency [16] | Potency [17]

CC1CCC(CO)CC1 (stereo not drawn)
inactive: Potency [1] | Potency [2] | Potency [3] | outcome [4] | outcome [5] | outcome [6] | outcome [7] | outcome [8] | outcome [9] | outcome [18] | outcome [10] | outcome [11] | outcome [13] | outcome [14] | outcome [15] | Potency [16]
